Here are results for 7 compounds from PubChem BioAssay (NCI).

The panel holds about 83,000 compounds, 20% with a hit somewhere; the sample as a whole holds those more often.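 Single-dose data. Exposure time 48 hours. Values below 10 considered active.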 Unmarked numbers belong to inactive results. Calls of active or inactive are those of the source.

Common to all, as to assay: NCI-60 one-dose screen, 48 h (100 = growth as untreated, 0 = no growth, -100 = all killed)
In one assay the test system is HT29 colon. Conditions: 10 µM unless noted.
A further assay has as its system SNB-75 CNS. Conditions: 10 µM unless noted.
In the next assay the test system is SNB-19 CNS. Conditions: 10 µM unless noted.
The next assay relates to U251 CNS. Conditions: 10 µM unless noted.
Another assay concerns PC-3 prostate. Conditions: 10 µM unless noted.
Another assay relates to SK-MEL-5 melanoma. Conditions: 10 µM unless noted.
Another assay has as its system UACC-62 melanoma. Conditions: 10 µM unless noted.
Another assay deals with LOX IMVI melanoma. Conditions: 10 µM unless noted.
The test system of a further assay is SK-MEL-28 melanoma. Conditions: 10 µM.
A further assay relates to SK-MEL-2 melanoma. Conditions: 10 µM unless noted.
A further assay relates to EKVX NSCLC. Conditions: 10 µM unless noted.
For a further assay, the system named is SN12C renal. Conditions: 10 µM unless noted.
The next assay concerns UO-31 renal. Conditions: 10 µM unless noted.
In a further assay the test system is TK-10 renal. Conditions: 10 µM unless noted.
The subject of the next assay is ACHN renal. Conditions: 10 µM unless noted.
The next assay deals with CAKI-1 renal. Conditions: 10 µM unless noted.
In a further assay the test system is A498 renal. Conditions: 10 µM unless noted.
Another assay deals with CCRF-CEM leukemia. Conditions: 10 µM unless noted.
A further assay has as its system MOLT-4 leukemia. Conditions: 10 µM unless noted.
In the next assay the test system is SR leukemia. Conditions: 10 µM unless noted.

Regarding `COc1cc(/C=C/C(=O)c2ccc(Cl)cc2)cc(CN2CCCCC2)c1O`, the growth with HT29 colon is 19.4%; in the assay with SNB-75 CNS, 70.9%; in the assay with SNB-19 CNS, 85.4%; in the assay with U251 CNS, 74.6%; in the assay on PC-3 prostate it was 90.6%; in the assay with SK-MEL-5 melanoma, 90.7%. In addition, the growth in the assay on UACC-62 melanoma is 87.4%; with LOX IMVI melanoma it was 87.4%; with SK-MEL-28 melanoma it was 97.9%; with SK-MEL-2 melanoma, 108%; with EKVX NSCLC it was 89.5%; in the assay on SN12C renal it was 93.1%. Moreover, the growth in the assay on UO-31 renal is 58.5%; with TK-10 renal it was 115%; in the assay with ACHN renal, 87.1%; with CAKI-1 renal it was 85.2%; in the assay on A498 renal it was 82.6%; in the assay with CCRF-CEM leukemia, 58.8%. The figures for the growth in the assay with MOLT-4 leukemia and with SR leukemia were 64.3% and 34%, respectively.
Turning to `CCC1=C[C@]2(C3CC(=O)N(c4ccccc4)C3=O)CC(C(C)(C)C)C[C@@H]2[C@@H]2C(=O)N(c3ccccc3)C(=O)[C@H]12` (some centres undefined), the growth was 74.3% in the assay with HT29 colon; 66.3% with SNB-75 CNS; 86.2% with SNB-19 CNS; 79.1% in the assay on U251 CNS; 56.7% with PC-3 prostate; 92.1% with SK-MEL-5 melanoma. For the same compound, the growth in the assay on UACC-62 melanoma was 71.9%; in the assay with LOX IMVI melanoma, 93.1%; in the assay on SK-MEL-28 melanoma, 92.6%; with SK-MEL-2 melanoma it was 82.8%; in the assay with EKVX NSCLC it was 74.3%; in the assay with SN12C renal it was 89.2%. The growth in the assay with UO-31 renal was 73.1%; in the assay with TK-10 renal it was 99.7%; in the assay on ACHN renal it was 90.5%; in the assay on CAKI-1 renal it was 71.4%; with A498 renal it was 88%; in the assay on CCRF-CEM leukemia it was 86.2%. For the same compound, the growth in the assay on MOLT-4 leukemia and in the assay on SR leukemia was 80.4% throughout.
Turning to `CNCCNc1nc2ccccc2c2c(=O)c3cc(OC)ccc3sc12`, the growth was -33.3% (active) in the assay on HT29 colon; 43.1% in the assay on SNB-75 CNS; 57.6% with SNB-19 CNS; -19.6% (active) with U251 CNS; 14% in the assay on PC-3 prostate; 76.4% in the assay with SK-MEL-5 melanoma. For the same compound, the growth is 7.43% (active) in the assay with UACC-62 melanoma; -87.8% (active) in the assay on LOX IMVI melanoma; 74.6% in the assay on SK-MEL-28 melanoma; 75.2% in the assay with SK-MEL-2 melanoma; 59.2% in the assay with EKVX NSCLC; 66.3% in the assay with SN12C renal. The growth was 41.1% with UO-31 renal; -15.1% (active) in the assay on TK-10 renal; 35.4% in the assay on ACHN renal; 48% with CAKI-1 renal; 45.7% in the assay on A498 renal; 2.47% (active) in the assay with CCRF-CEM leukemia. Also, the growth with MOLT-4 leukemia was -28.8% (active); in the assay with SR leukemia, 5.19% (active).
Regarding `O=C1CCC(N2C(=O)c3cccc(NCCCCCCOc4ccc(Nc5nccc(Nc6ccccc6)n5)cc4)c3C2=O)C(=O)N1` (centres undefined), the growth was 88.1% in the assay on HT29 colon; 89% in the assay with SNB-75 CNS; 86.3% in the assay with SNB-19 CNS; 83.3% with U251 CNS; 73.4% with PC-3 prostate; 7.47% (active) with SK-MEL-5 melanoma. The growth is 71.3% with UACC-62 melanoma; 88.1% in the assay with LOX IMVI melanoma; 82.9% with SK-MEL-28 melanoma; 82.5% with SK-MEL-2 melanoma; 77.3% in the assay on EKVX NSCLC; 79% with SN12C renal. Further, the growth is 77.8% in the assay on UO-31 renal; 108% with TK-10 renal; 74.8% with ACHN renal; 63.8% in the assay with CAKI-1 renal; 74.6% in the assay on A498 renal; 66.1% in the assay on CCRF-CEM leukemia. Moreover, the growth is 55.2% in the assay on MOLT-4 leukemia and 68.5% in the assay with SR leukemia.
Consider `COc1cc(/C=C2\CN(S(=O)(=O)c3ccccc3)C/C(=C\c3cc(CN4CCCC4)c(O)c(OC)c3)C2=O)cc(CN2CCCC2)c1O`, for which the growth in the assay on HT29 colon was -9.09% (active); in the assay with SNB-75 CNS it was 20.2%; with SNB-19 CNS, 12.2%; in the assay with U251 CNS, -21.7% (active); with PC-3 prostate, 8.85% (active); in the assay on SK-MEL-5 melanoma, 20.7%. Moreover, the growth in the assay on UACC-62 melanoma was -60% (active); with LOX IMVI melanoma, -75.4% (active); in the assay with SK-MEL-28 melanoma, 10.5%; with SK-MEL-2 melanoma it was -0.727% (active); in the assay on EKVX NSCLC, 24.7%; with SN12C renal it was -25.8% (active). Also, the growth was 34.7% in the assay on UO-31 renal; 26.8% in the assay with TK-10 renal; 12.1% with ACHN renal; 75.3% in the assay with CAKI-1 renal; 8.57% (active) with A498 renal; 7.45% (active) in the assay on CCRF-CEM leukemia. Also, the figures for the growth in the assay with MOLT-4 leukemia and in the assay on SR leukemia were 1.22% (active) and 17.5%, respectively.
In the case of `O=Cc1cc2ccccc2nc1Nc1nccs1`, the growth in the assay on HT29 colon is 33.9%; in the assay on SNB-75 CNS, 79.4%; in the assay with SNB-19 CNS, 71.6%; in the assay on U251 CNS, 70.4%; in the assay on PC-3 prostate it was 49.5%; in the assay with SK-MEL-5 melanoma, 82.2%. The growth with UACC-62 melanoma was 84.5%; with LOX IMVI melanoma it was 31.7%; in the assay with SK-MEL-28 melanoma, 104%; with SK-MEL-2 melanoma it was 105%; with EKVX NSCLC, 98.5%; in the assay on SN12C renal, 45.5%. Further, the growth in the assay on UO-31 renal was 31.2%; in the assay on TK-10 renal, 101%; in the assay with ACHN renal, 31.5%; in the assay on CAKI-1 renal, 79.5%; in the assay on A498 renal, 81.9%; in the assay on CCRF-CEM leukemia, 46.7%. In addition, the growth in the assay with MOLT-4 leukemia was 23.4%; in the assay on SR leukemia, 33.9%.
Consider `N#CC(C#N)=Cc1c(-c2ccccc2)[nH]c2ccccc12`, for which the growth in the assay with HT29 colon is 14.3%; in the assay with SNB-75 CNS it was 2.62% (active); in the assay on SNB-19 CNS, 37.8%; in the assay with U251 CNS, 32.1%; in the assay with PC-3 prostate it was 9.36% (active); in the assay on SK-MEL-5 melanoma, 14.9%. Moreover, the growth with UACC-62 melanoma was 32.2%; in the assay with LOX IMVI melanoma, 48.3%; in the assay with SK-MEL-28 melanoma, 42.7%; with SK-MEL-2 melanoma, 45.7%; in the assay with EKVX NSCLC, 66%; with SN12C renal, 44.3%. For the same compound, the growth in the assay with UO-31 renal is 38.9%; in the assay with TK-10 renal, 67.6%; in the assay with ACHN renal, 65.5%; in the assay on CAKI-1 renal it was 38.6%; in the assay on A498 renal, -3.79% (active); in the assay with MOLT-4 leukemia, 26.9%. Moreover, in the assay on SR leukemia, the growth was 32.2%.
